PubChem BioAssay AID1159583 (ICCB-Longwood Screening Facility, Harvard Medical School, 2016)
“And” between values parts separate entries of the source, which are not always exact repeats. Equal entries are not always repeated. In all, about 300,000 compounds went through this assay and about 310 (0.1%) were called active. No stated cut-off is given here; in the data, active means fluorescence inhibition mostly above about 23% (no sharp cut-off); inactive means mostly below about 17%. Only a selection was taken, and actives are over-represented in it overall.

experiment: hypoxia reporter signal reduction in M. tuberculosis – fluorescence, absorbance growth readout, primary screen (AID 1159583); conditions: M. tuberculosis hypoxia-regulated fluorescent reporter, stronger effect = higher value, concentration not given here; growth inhibition: measured here: M. tuberculosis growth (absorbance)

| SMILES | fluorescence inhibition | growth inhibition |
| --- | --- | --- |
| Cc1ccc(S(=O)(=O)N(C)CC(=O)NN=Cc2ccc(C)o2)cc1 | -4.3% (inactive) | 1.08% |
| C[C@@]12C(=O)N(Cc3ccco3)CC(=O)N1C1c3cc(Cl)ccc3OCC1C2c1ccccc1 (stereo partly drawn) | -6.06% (inactive) | 1.32% |
| CCCCNC(=O)CN1C(=O)NC(Cc2ccccc2)(Cc2ccccc2)C1=O | 3.73% (inactive) | 16.6% |
| Cc1cc(C(=O)NN=Cc2ccc3ccccc3c2)n[nH]1 | 7.06% (inactive) | -3.88% |
| COc1ccc(C(N)=NOC(=O)c2cccc([N+](=O)[O-])c2)cc1 | 2.69% (inactive) | 7.49% |
| COc1ccc(C2CC=C(C(=O)O)C(c3ccccc3F)N2S(=O)(=O)c2ccc(C)cc2)cc1OC (stereo not drawn) | 19.4% (inactive) | 4.47% |
| CCN1CC2C3C(=O)N(Cc4ccccc4)C(=O)C3[C@](CC)(C1=O)N2C(=O)c1ccc(Br)cc1 (stereo partly drawn) | 6.17% (inactive) | 7.16% |
| C=C1CCN(C(C(=O)NCc2ccc(OC)cc2)C(C)C)S(=O)(=O)c2ccccc21 (stereo not drawn) | 1.86% (inactive) | 4.01% |
| CC1(C)CC(=O)CC(=NNC(=O)C2CC2c2ccccc2)C1 (stereo not drawn) | -1.34% (inactive) | 15.1% |
| O=C(CCCCCCCCC(=O)NN=Cc1ccco1)NN=Cc1ccco1 | -1.23% (inactive) | 5.53% |
| COc1ccc2c(c1)C1C(CO2)C(c2ccccc2)[C@]2(C)C(=O)Nc3cc(F)c(F)cc3C(=O)N12 (stereo partly drawn) | 12.4% (inactive) | 11.9% |
| O=C(CN1CCN(Cc2ccc(Cl)cc2)CC1)NN=Cc1cccs1 | 6.55% (inactive) | -3.12% |
| CC(C)CCn1c(=O)c(C(=O)NN=Cc2cccc(F)c2)c(O)c2ccccc21 | 5.09% (inactive) | 2.73% |
| COC(=O)C1C[C@@]2(Br)c3ccccc3N(S(=O)(=O)c3ccccc3)C2N1C(=O)OC (stereo partly drawn) | -0.203% (inactive) | -1.54% |
| COc1ccc(-c2nn(-c3ccccc3)cc2C=NNC(=O)c2cccc(S(=O)(=O)Nc3ccccc3OC)c2)cc1 | 12.6% (inactive) | 0.139% |
| COc1ccc(C=NN=C(N)c2nonc2N)cc1 | 10.3% (inactive) | 6.79% |
| Cc1nn(-c2ccccc2)c(Cl)c1C=NNC(=O)c1cccc(S(=O)(=O)N2CCCC2)c1 | 10.2% (inactive) | 5.33% |
| C=CCNC(=S)NN=Cc1ccc(-c2cc(Cl)ccc2Cl)o1 | 6.01% (inactive) | 7.37% |
| CC(=NNC(=O)C(=O)Nc1ccc(C)c(Cl)c1)c1ccncc1 | 9.7% (inactive) | 2.87% |
| COC(=O)[C@]1(Cc2ccccc2)NC(c2ccc(-c3cccc(Cl)c3)c(OC)c2)C2C(=O)N(C)C(=O)C21 (stereo partly drawn) | 1.8% (inactive) | 8.95% |
| Cc1cc(C(=O)NN=Cc2ccc(-c3ccc([N+](=O)[O-])cc3C)o2)n[nH]1 | 5.18% (inactive) | 1.96% |
| COc1cccc(CNC(=O)COC(=O)CN2C(=O)NC3(CCCCC3C)C2=O)c1 (stereo not drawn) | -6.03% (inactive) | 2.37% |
| CC(=NNC(=O)c1cc(-c2cccc([N+](=O)[O-])c2)n[nH]1)c1ccc(F)cc1 | 14.8% (inactive) | -5.45% |
| N#Cc1ccc(OCC(=O)NN=CC2CC=CCC2)cc1 (stereo not drawn) | 15.6% (inactive) | 1.47% |
| O=C(NN=Cc1ccccn1)c1cc(-c2ccccc2Cl)n[nH]1 | 10.9% (inactive) | 11.2% |
| CC(=NNC(=O)c1ccc(CSc2nncn2C)cc1)c1ccc(Cl)cc1 | -0.114% (inactive) | 4.72% |
| COc1ccccc1C=NNC(=O)CCn1cnc2ccccc21 | 4.69% (inactive) | -0.174% |

| SMILES | fluorescence inhibition | growth inhibition |
| --- | --- | --- |
| CC(=NNC(=O)c1cc(-c2ccc(Cl)s2)[nH]n1)c1ccco1 | 0.382% (inactive) | 4.98% |
| COc1cccc(C(=O)NN=C(c2ccccc2)c2ccccn2)c1 | 5% (inactive) | 11% |
| O=C(NN=Cc1ccncc1)c1cc2c(ccc3ccccc32)o1 | -1.63% (inactive) | 10.4% |
| CSc1ccc(C=NNC(=O)CNc2ccc3ccccc3c2)cc1 | 3.37% (inactive) | -2.84% |
| CCOc1ccc(-c2cc(C)[n+](CCN(CC)CC)c(-c3ccc(OCC)cc3)c2)cc1 | 53.9% (active) | 33.9% |
| CC(CC(O)(C=NO)c1ccccc1)=NO (stereo not drawn) | 10% (inactive) | 6.39% |
| C=CCc1cccc(C=Nc2nc3ccccc3n2CC)c1O | 7.78% (inactive) | 3.33% |
| CC(C)c1ccc(C=NNC(=O)c2cc(-c3cccc([N+](=O)[O-])c3)n[nH]2)cc1 | 16.3% (inactive) | 1.5% |
| Nc1cnnc(NN=Cc2ccccc2)c1Cl | 7.6% (inactive) | 4.96% |
| COCCCN1C(=O)C(=O)C(=C(O)c2ccc(C)cc2)C1c1ccccc1 (stereo not drawn) | -3.99% (inactive) | -0.925% |
| CCOC(=O)C1=C(C)CC(=NNC(=O)c2ccccc2O)CC1 | 19.7% (inactive) | 25.6% |
| Cc1ccc(C=NNC(=O)CCCOc2ccc(Cl)cc2Cl)cc1[N+](=O)[O-] | 1.7% (inactive) | 5.81% |
| CCC(C)CCN1C(Nc2ccccc2)=NCC1CC(C)C (stereo not drawn) | 2.94% (inactive) | 9.85% |
| CCOc1cccc(C=NN2C(C)CCCC2C)c1O (stereo not drawn) | -2.33% (inactive) | -0.595% |
| CC(C)(O)C1C2OC(=O)C1[C@]1(O)CC3O[C@]34C(=O)OC2[C@]14C (stereo partly drawn) (tested in a mixture with another compound) | -0.0447% (inactive) | 5.86% |
| CCOc1ccc(-c2nnc3ccc(SC)nn23)cc1 | 4.55% (inactive) | 1.4% |
| O=C1/C(=C\c2cccnc2)CN(Cc2ccccc2)C/C1=C\c1cccnc1 | 53.7% (active) | 35.7% |
| COc1cccc(C2Oc3ccc(Br)cc3C(=O)C2OC(=O)NC2CCCC2)c1 (stereo not drawn) | 2.63% (inactive) | 0.422% |
| O=C1NC(Cc2ccccc2)C(=O)N2C1C[C@]1(Br)c3ccccc3N(S(=O)(=O)c3ccccc3)C21 (stereo partly drawn) | 4.31% (inactive) and 12.8% (inactive) | 6.26% and 10.9% |
| O=C(NN=Cc1ccccc1)C(O)c1ccccc1 (stereo not drawn) | -2.65% (inactive) | -6.95% |
| CCC(=NNC(C)=O)c1ccc(OC(F)F)cc1 | 18.5% (inactive) | -1.52% |
| COc1cccc(C=NNC(=O)CSCC(=O)Nc2ccccc2)c1O | 0.94% (inactive) | 11.7% |
| O=C1CCCC1=c1sc(=Cc2cccnc2)c(=O)n1-c1ccccc1 | 9.8% (inactive) | 5.53% |
| COc1ccc(C2C=CCN(S(C)(=O)=O)C(C)C(=O)N2Cc2ccc(F)cc2)cc1 (stereo not drawn) | 18% (inactive) | 13.9% |
| C=C1CC(C(=O)NN=Cc2ccc(O)cc2)C1 | 2.24% (inactive) | 7.43% |
| COc1ccc2c(Cl)c(C(=O)NN=Cc3c(C)[nH]c4ccccc34)sc2c1 | 12.9% (inactive) | -1.23% |
| CC(NCCN1CCOCC1)=C(C#N)C(N)=O | 7.39% (inactive) | 4.01% |
